Assay [1] can be described thus: NS1 protein of Zika virus - qHTS assay to identify small molecule inhibitors in human HEK 293 cells (AID 1347053). Further: series mostly up to about 46 µM; nearly all actives have a fitted effect of over 55% in size. The essentials: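 HEK 293; 20 h pre-culture, 37 C/5% CO2; cpd 1 h pre-infection; ZIKV MR766, MOI = 0.5, 24 h, 37 C; TR-FRET NS1 readout (two anti-NS1 Abs); norm. to no-virus vs infected.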
Assay [2] in a line: qHTS of pediatric cancer cell lines to identify multiple opportunities for drug repurposing: Primary screen for TC32 cells (AID 1347089). Further: nearly all actives have a fitted effect of over 60% in size. Summed up:
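qHTS, TC32, 48 h drug treatment, CellTiter-Glo luminescence as a proxy for metabolically active cells; primary top concentration 46 µM (MIPE 11-pt, NPC 8-pt); confirmatory 11-pt.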

Assay [3] can be described thus: qHTS of pediatric cancer cell lines to identify multiple opportunities for drug repurposing: Primary screen for DAOY cells (AID 1347090). Further: series mostly up to about 46 µM; nearly all actives have a fitted effect of over 55% in size. The essentials: (§1)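 Cell viability, CellTiter-Glo luminescence; 500-1,000 cells/well, 8- or 11-point titration, 48 h compound exposure at 37 degrees C, 5% CO2. Controls: DMSO neutral, bortezomib 2.3 µM final as positive.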
Assay [4] in a line: qHTS of pediatric cancer cell lines to identify multiple opportunities for drug repurposing: Primary screen for SJ-GBM2 cells (AID 1347091). Further: potency means the concentration at half of the fitted maximal effect. Summed up:
as §1

A short description of assay [5]: qHTS of pediatric cancer cell lines to identify multiple opportunities for drug repurposing: Primary screen for A673 cells (AID 1347092). Further: nearly all actives have a fitted effect of over 45% in size. The essentials:
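Luminescence from CellTiter-Glo, taken after 15 min at room temperature, served as the proxy for metabolically active cells following 48 h treatment. Both potency and efficacy were taken from curves fitted to the titration data.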

A short description of assay [6]: qHTS of pediatric cancer cell lines to identify multiple opportunities for drug repurposing: Primary screen for SK-N-MC cells (AID 1347093). Further: potency means the concentration at half of the fitted maximal effect. The essentials: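 Metabolically active cells were quantified by ATP-dependent luminescence (CellTiter-Glo, 15 min at room temperature) following 48 h treatment. Cells had been plated at 500-1,000 per well and settled for 5 h beforehand.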

A short description of assay [7]: qHTS of pediatric cancer cell lines to identify multiple opportunities for drug repurposing: Primary screen for BT-37 cells (AID 1347094). Further: series mostly up to about 57 µM. Summed up:
(§2)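 Quantitative HTS format: each compound titrated (MIPE 11 points from 0.78 nM, NPC 8 points from 0.59 nM) onto cells plated 5 hours earlier. After 48 h at 37 degrees C, CellTiter-Glo luminescence was recorded.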

The nature of assay [8]: qHTS of pediatric cancer cell lines to identify multiple opportunities for drug repurposing: Primary screen for NB-EBc1 cells (AID 1347095). The essentials: as §2
A short description of assay [9]: qHTS of pediatric cancer cell lines to identify multiple opportunities for drug repurposing: Primary screen for U-2 OS cells (AID 1347096). Further: nearly all actives have a fitted effect of over 50% in size. The essentials: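 Cells (500-1,000/well) rested 5 h, then received compounds for 48 h; metabolically active cells were measured by CellTiter-Glo luminescence. Final concentrations spanned up to 46 µM (MIPE, 11-point) or 0.59 nM-46 µM (NPC, 8-point) in primary screens, 11-point in follow-ups.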

Structures are written as SMILES. Records with an inconclusive call do not appear. Active and inactive are the calls of the source. The call rests on the fitted dose curve; in most records, active means well fitted curve in the direction sought with a large enough effect; inconclusive means small, poorly fitted or top-dose-only effect, or another doubt; inactive means no such curve, though single readings can be large; an effect the other way counts as inactive or inconclusive.

In the case of `N[C@H](Cc1c[nH]c2ccccc12)C(=O)O`, the Potency result in [1], in [2], in [3], in assay [4], in assay [5] and in assay [6] was “inactive” each time. The Potency result in assay [7], in assay [8] and in assay [9] was “inactive” each time.
As for `C#C[C@]1(O)CC[C@H]2[C@@H]3CCC4=CC(=O)CC[C@@H]4[C@H]3CC[C@@]21C`, the Potency entry in [1], in [2], in [3], in assay [4], in [5] and in assay [6] was “inactive” each time. Moreover, the Potency entry in [7] and in assay [9] was “inactive” throughout.
With `NCCC(O)(P(=O)(O)O)P(=O)(O)O`, the Potency result in assay [1], in assay [2], in assay [3], in assay [4], in assay [5] and in [6] was “inactive” throughout. The Potency entry in assay [8] and in assay [9] was “inactive” throughout.
Consider `CCCCc1nc(Cl)c(CO)n1Cc1ccc(-c2ccccc2-c2nn[nH]n2)cc1`, for which the Potency result in assay [1], in assay [2], in assay [3], in assay [4], in assay [5] and in [7] was “inactive” each time. The Potency entry in [8] and in assay [9] was “inactive” in each case.
On to `O=C(COc1ccc(Cl)cc1)N1CCN(Cc2ccc3c(c2)OCO3)CC1`, for which the Potency result in [1], in assay [2], in [3], in assay [4], in assay [5] and in [6] was “inactive” throughout. Moreover, the Potency result in [7] and in assay [9] was “inactive” in each case.
Take `CC(=O)Oc1ccc(C(=C2CCCCC2)c2ccc(OC(C)=O)cc2)cc1`: the Potency entry in [1], in [2], in [3], in assay [4], in assay [5] and in [6] was “inactive” throughout. The Potency entry in [8] and in [9] was “inactive” throughout.
With `CC(=O)CC(c1ccc([N+](=O)[O-])cc1)c1c(O)c2ccccc2oc1=O` (stereo unspecified), the Potency entry in assay [1], in assay [2], in [3], in assay [4], in assay [5] and in [6] was “inactive” each time. Also, the Potency entry in assay [7], in [8] and in assay [9] was “inactive” throughout.
Regarding `CN1C(CCl)Nc2cc(Cl)c(S(N)(=O)=O)cc2S1(=O)=O` (stereo unspecified), the Potency result in [1], in [2], in [3], in assay [4], in assay [6] and in assay [7] was “inactive” each time. Further, the Potency entry in [8] and in assay [9] was “inactive” throughout.
Consider `Cc1ccnc(NS(=O)(=O)c2ccc(N)cc2)n1`, for which the Potency entry in [1], in [2], in [3], in assay [4], in assay [5] and in assay [6] was “inactive” each time. The Potency entry in assay [7], in assay [8] and in assay [9] was “inactive” in each case.
Take `OC[C@@H](O)[C@@H](O[C@@H]1O[C@H](CO)[C@H](O)[C@H](O)[C@H]1O)[C@H](O)[C@@H](O)CO`: the Potency entry in assay [1], in [2], in [3], in [4], in assay [5] and in [7] was “inactive” throughout. Besides, the Potency result in assay [8] and in assay [9] was “inactive” throughout.
Take `CCN(CC)C(=O)N1CCN(C)CC1`: the Potency entry in assay [1], in assay [2], in assay [3], in assay [4], in assay [5] and in assay [6] was “inactive” throughout. In addition, the Potency result in assay [7], in assay [8] and in [9] was “inactive” in each case.
On to `CCCCCCCCCCCCCCCCOP(=O)([O-])OCC[N+](C)(C)C`, for which the Potency result in [1], in [2], in assay [3], in [7] and in assay [9] was “inactive” throughout. The values for the Potency in assay [4] and in assay [6] were 8.41 µM (active) and 6.68 µM (active), respectively.
Take `CCOC(=O)n1ccn(C)c1=S`: the Potency entry in assay [1], in assay [2], in assay [3], in assay [4], in assay [5] and in assay [7] was “inactive” in each case. In addition, the Potency result in [8] and in assay [9] was “inactive” in each case.
Consider `CC(=O)OCC(=O)NCCCOc1cccc(CN2CCCCC2)c1`, for which the Potency result in assay [1], in [2], in assay [3], in assay [4], in assay [5] and in assay [6] was “inactive” each time. Besides, the Potency entry in [7], in assay [8] and in assay [9] was “inactive” each time.
In the case of `CC(=O)OCC(=O)[C@@]1(OC(C)=O)[C@@H](C)C[C@H]2[C@@H]3C[C@H](F)C4=CC(=O)C=C[C@]4(C)[C@@]3(F)[C@@H](O)C[C@@]21C`, the Potency entry in assay [1], in [2], in [3], in assay [4], in assay [5] and in [6] was “inactive” throughout. For the same compound, the Potency entry in assay [7], in [8] and in assay [9] was “inactive” each time.
With `C[C@@H]1C[C@H]2[C@@H]3CCC4=CC(=O)C=C[C@]4(C)[C@@]3(F)[C@@H](O)C[C@]2(C)[C@H]1C(=O)CO`, the Potency result in assay [1], in assay [2], in assay [3], in assay [4], in [5] and in assay [6] was “inactive” throughout. Moreover, the Potency result in [7], in assay [8] and in [9] was “inactive” in each case.
For `CC(C)(Oc1ccc(Cl)cc1)C(=O)O`, the Potency result in assay [1], in assay [2], in assay [3], in [4], in [5] and in [6] was “inactive” in each case. In addition, the Potency result in assay [7], in assay [8] and in assay [9] was “inactive” each time.
`OC(CCN1CCCCC1)(c1ccccc1)c1ccccc1`: the Potency result in assay [1], in [2], in [3], in assay [4], in assay [5] and in assay [6] was “inactive” each time. Further, the Potency entry in assay [8] and in [9] was “inactive” throughout.
As to `CCCOC(C(=O)OC1CCN(C)CC1)(c1ccccc1)c1ccccc1`, the Potency result in assay [1], in assay [2], in assay [3], in assay [4], in [5] and in assay [6] was “inactive” in each case. The Potency entry in [9] was “inactive”.
On to `O=S1(=O)c2cccc3cccc(c23)N1CCCN1CCN(c2ccc(F)cc2)CC1`, for which the Potency entry in assay [1], in [2], in [3], in [4], in assay [5] and in [8] was “inactive” throughout. For the same compound, the Potency result in assay [9] is “inactive”.
With `CC(Cc1cccc(C(F)(F)F)c1)NCCOC(=O)c1ccccc1` (stereo unspecified), the Potency entry in assay [1], in assay [2], in assay [3], in [4], in [5] and in [9] was “inactive” in each case.
